Screens (PubChem BioAssay)
Compounds with a hit are over-represented: about 2.4% of the library has one in this group of screens.
Rpn11 inh = Rpn11 (PSMD14) deubiquitinase inhibitors, primary screen, biochemical, fluorescence polarization, uHTS; 26S proteasome non-ATPase regulatory subunit 14 (Homo sapiens), O00487; hit rate 0.59% among 360,000; AID 588493, 2011; human 26S proteasome, Ub4-pepOG fluorescence polarization; 20S core pre-blocked with epoxomicin; inhibition, % at 20 µM;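 active = inhibition at 20 µM, scaled to each plate's controls, above about 33%, limit read from the data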
Target sequence (O00487 whole entry, looked up): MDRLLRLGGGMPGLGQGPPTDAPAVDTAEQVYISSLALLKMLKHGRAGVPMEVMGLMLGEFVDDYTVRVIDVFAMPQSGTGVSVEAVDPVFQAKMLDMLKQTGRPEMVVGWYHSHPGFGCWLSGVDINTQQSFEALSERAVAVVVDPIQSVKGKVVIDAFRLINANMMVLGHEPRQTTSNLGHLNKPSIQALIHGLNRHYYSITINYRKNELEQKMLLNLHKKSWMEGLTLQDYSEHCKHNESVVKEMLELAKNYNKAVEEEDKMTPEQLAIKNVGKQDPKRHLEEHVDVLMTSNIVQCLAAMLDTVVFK
NadD inh = inhibitors of S. aureus NadD, primary screen, biochemical, colorimetric, uHTS | Nicotinate-nucleotide adenylyltransferase NadD (Staphylococcus aureus N315) | purified NadD enzyme, colorimetric absorbance read-out | inhibition, % at 20 µM | hit rate 0.78% among 360,000 | AID 602399, 2012; in the data active = inhibition above about 26%
PREPL inh = PREPL enzyme inhibitors, primary screen, biochemical, fluorescence polarization. Prolyl endopeptidase-like (Homo sapiens), Q4J6C6. recombinant PREPL, fluorescence polarization activity-based probe. inhibition, % at 5.96 µM. hit rate 0.68% among 320,000; in the data active = inhibition above about 43%
PP1 inh = PP1-alpha phosphatase inhibitors, primary screen, counter-screen for PP5 inhibitor project, biochemical, fluorescence, OMFP substrate, single point. purified PP1alpha. inhibition, % at 6.7 µM. hit rate 0.9% among 320,000. AID 2235, 2010;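 active = inhibition above the mean inhibition of all tested compounds plus 3 SD, computed separately for each screening campaign, cut at about 15% in these data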
Target sequence (P62136 whole entry, looked up): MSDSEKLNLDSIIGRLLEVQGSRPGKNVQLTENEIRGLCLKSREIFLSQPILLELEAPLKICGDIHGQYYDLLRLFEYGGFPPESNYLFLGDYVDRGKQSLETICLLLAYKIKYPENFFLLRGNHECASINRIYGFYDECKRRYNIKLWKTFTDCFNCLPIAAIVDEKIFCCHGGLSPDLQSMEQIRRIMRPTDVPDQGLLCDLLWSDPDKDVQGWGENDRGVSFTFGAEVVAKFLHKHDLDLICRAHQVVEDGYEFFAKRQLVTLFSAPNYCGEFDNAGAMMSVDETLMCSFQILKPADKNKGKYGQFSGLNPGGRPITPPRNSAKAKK
PP5 inh = PP5 phosphatase inhibitors, primary screen, biochemical, fluorescence | inhibition, % at 6.7 µM | purified PP5c, OMFP substrate fluorescence | Serine/threonine-protein phosphatase 5 (Homo sapiens), P53041 | AID 1987, 2009 | hit rate 0.18% among 320,000;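 active = inhibition above the campaign's mean inhibition across all tested compounds plus 3 SD, cut at about 9.5% in these data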
PP1 inh confirm = PP1 phosphatase inhibitors, confirmation, biochemical, fluorescence, OMFP substrate, triplicate. inhibition, % at 6.7 µM. purified PP1alpha. hit rate 52% among 1,900. shares compounds with PP1 inh;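 active = mean PP1 inhibition above a set limit taken from the earlier primary screen, cut at about 15% in these data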
PP5 inh counter = PP5 phosphatase inhibition by PP1 hits, confirmation, counter-screen for PP1 inhibitor project, biochemical, fluorescence, triplicate; shares compounds with PP1 inh; purified PP5c, OMFP fluorescence; inhibition, % at 6.7 µM; hit rate 4% among 1,900; AID 2360, 2010;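 active = mean PP5 inhibition over triplicate wells above about 9.5% taken from the earlier PP1 screen, limit read from the data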
Numbers stand for hits; – = inactive; · = no result shown.

SMILES	Rpn11 inh	NadD inh	PREPL inh	PP1 inh	PP5 inh	PP1 inh confirm	PP5 inh counter
CCCCC(=O)NC(c1ccc(Cl)cc1)c1ccc2cccnc2c1O (centres undefined)	–	–	–	32	–	21	–
CC(C)(O)[C@@H]1[C@@H]2C[C@@]3(CC[C@]4(C)C(CCC5[C@@]6(C)CC[C@H](O)C(C)(C)C6CC[C@]54C)[C@@H]13)C(=O)O2 (some centres undefined)	–	–	–	–	–	·	·
CC1CCCCN1S(=O)(=O)c1ccc(C(=O)Nc2nnc(C3CC3)o2)cc1 (centres undefined)	–	–	–	19.9	–	–	–
O=C1CN(C(=O)NCC(=O)N[C@@H](C(=O)O)c2ccccc2)c2ccccc2N1	–	–	–	18	–	–	–
CC1(C)S[C@@H]2[C@H](NC(=O)[C@H](N)c3ccccc3)C(=O)N2[C@H]1C(=O)OC1OC(=O)c2ccccc21 (some centres undefined)	–	–	–	–	–	·	·
CCOc1ccc(-n2c(O)c(/C=N/NC(=O)C3COc4ccccc4O3)c3ccccc3c2=O)cc1 (centres undefined)	–	–	–	23	–	28	–
O=C(N=Nc1c(O)[nH]c2ccccc12)c1ccccc1NS(=O)(=O)c1cccs1	–	–	–	–	–	·	·
Cc1cc(OCCN2CCC(Cc3ccccc3)CC2)ccc1[N+](=O)[O-]	–	–	–	–	–	·	·
CCCC(=O)NC(c1cccs1)c1cc(Cl)c2cccnc2c1O (centres undefined)	–	–	–	26.5	–	23.2	–
COc1ccc(Br)cc1C1Nc2cccc3cccc(c23)N1	–	–	–	–	–	·	·
O=C(CSc1nc2c([nH]c3ccccc32)c(=O)n1-c1cccc(Cl)c1)N1CCOCC1	–	–	–	21.5	–	24.8	–
Cc1cc(/C=C2\C(=N)N3N=C(C(C)C)SC3=NC2=O)c(C)n1Cc1ccccc1	–	–	–	–	–	·	·
COc1ccc(CCNc2ccc(C(CC(N)=O)NC(=O)c3ccc(Br)cc3)cc2[N+](=O)[O-])cc1 (centres undefined)	–	–	–	18	–	25	–
COC(=O)C1=COC(C)C2CN3CCc4c([nH]c5ccccc45)C3CC12 (centres undefined)	–	–	–	19.8	–	–	18.4
Cc1cc(C(=O)N/N=C/c2cc([N+](=O)[O-])ccc2O)c2ccccc2n1	–	–	–	–	–	·	·
COc1ccc(CN(C)S(=O)(=O)c2nnc(NC(=O)c3cccc(F)c3)s2)cc1	–	–	–	–	–	·	·
NC(=O)c1c(N)[nH]c(C(=O)c2ccccc2)c1-c1ccccc1Br	·	–	·	·	·	·	·
Cc1ccc(S(=O)(=O)N2C[C@H]3C(=O)C[C@@H](c4ccccc4)N(S(=O)(=O)c4ccccc4[N+](=O)[O-])[C@H]3C[C@H]2c2ccccc2)cc1	–	–	·	·	·	·	·
C/C(=N/O)c1ccccn1	–	–	–	36.2	–	–	–
COC(=O)c1ccc2nc(-c3ccc(Cl)cc3)c(Cc3ccsc3)n2c1	·	–	·	·	·	·	·
CCOc1ccc(-c2noc(CCCC(=O)NC3CCCCC3)n2)cc1OC	–	–	–	–	–	·	·
N#CC1CCN(C(=O)c2ccc3c(Cl)c4c(nc3c2)CCCC4)CC1	–	–	–	22.8	–	–	–
c1ccc(COc2ccc(-c3sc(Nc4ccccc4)n[n+]3-c3ccccc3)cc2)cc1	·	·	–	19.7	–	–	–
Cc1ccccc1C1(CCN2CCCCC2)CCOC(C)(C)C1 (centres undefined)	–	–	–	–	–	·	·
CC1CCN(S(=O)(=O)c2ccc(C(=O)Nc3nnc(C4CC4)o3)cc2)CC1	–	–	–	23.1	–	23.5	–
SMILES	Rpn11 inh	NadD inh	PREPL inh	PP1 inh	PP5 inh	PP1 inh confirm	PP5 inh counter
O=C(CN1C(=O)NC2(CCCC2)C1=O)OCCOc1cccc(Cl)c1	–	–	–	18	–	–	–
CC1(O)C(=O)C=C2C=C(c3ccsc3)OC=C2C1=O (centres undefined)	·	·	–	18	–	–	–
CNc1ncnc2c1ncn2[C@H]1CN(Cc2ccc(F)cc2)C[C@@H](CO)O1	–	–	·	·	·	·	·
Cc1ccc(-n2[nH]c(C)c(/C=N/c3ccccn3)c2=O)cc1	–	–	–	–	–	·	·
Cc1ccccc1C(=O)Nc1cccc(C(=O)N/N=C/c2cc(Cl)cc([N+](=O)[O-])c2O)c1	–	–	–	19.0	–	18.3	–
CCC(=O)N(C)C[C@H]1Oc2cc(Br)ccc2S(=O)(=O)N([C@@H](C)CO)C[C@H]1C	–	–	·	·	·	·	·
N#CCCN(C(=O)COC(=O)c1ccc(S(=O)(=O)Nc2ccccc2)cc1)c1ccccc1	–	–	–	–	–	·	·
O=C(Nc1nc(-c2ccccn2)cs1)c1ccc(Cl)s1	–	–	–	30.6	–	29.2	–
NC(=O)CC(NC(=O)c1ccc(Br)cc1)c1ccc(NCc2ccc(F)cc2)c([N+](=O)[O-])c1 (centres undefined)	–	–	–	19	–	26	–
COC(=O)CCC(=O)OC1(C)C(=O)C2=CN(Cc3ccco3)C(c3ccc(OC)cc3)=CC2=C(Br)C1=O (centres undefined)	·	·	–	–	–	·	·
Cc1nc(SC(C)C(=O)Nc2cccc(C(F)(F)F)c2)c2c(C)c(C(=O)O)sc2n1 (centres undefined)	–	–	–	45	–	15	–
CCc1ccc(C(=O)C(C)OC(=O)c2nn(C)c(=O)c3ccccc23)cc1 (centres undefined)	–	–	–	–	–	·	·
CCCC(=O)NC(c1ccc(Cl)cc1Cl)c1ccc2cccnc2c1O (centres undefined)	–	–	–	26	–	21	–
COc1ccc(OCCN2CCC(C(=O)NC(c3ccc(F)cc3)c3ncccc3C)CC2)cc1 (centres undefined)	–	–	·	·	·	·	·
CCN(CC)Cc1c(C(=O)N/N=C/c2cccc(OCc3cccc(Cl)c3)c2)nnn1-c1nonc1N	–	–	–	–	–	·	·
C/C(=N\Nc1nc2ccccc2[nH]1)c1ccc2c(c1)OCCO2	–	–	–	–	–	·	·
CCC(=O)OC1(C)C(=O)C=C2C=C(c3ccsc3)OC=C2C1=O (centres undefined)	–	–	–	–	–	·	·
CC1CCCCN1S(=O)(=O)c1ccc(C(=O)Nc2nnc(-c3ccccn3)o2)cc1 (centres undefined)	–	–	–	23.0	–	22.3	–
COc1ccc(C2C(C(=O)c3ccco3)=C(O)C(=O)N2CCc2ccccc2)cc1OC (centres undefined)	–	–	–	30.0	–	28.7	–
CC(C)c1ccc(NC(=O)CN2C(=O)NC(C)(C3CC3)C2=O)cc1 (centres undefined)	–	–	–	–	–	·	·
Cc1cc2oc3ccc(NCCCn4ccnc4)cc3c(=O)c2cc1C	·	–	–	25	–	–	–
O=C(c1ccc2nc(-c3ccco3)c(-c3ccco3)nc2c1)N1CCN(c2ncccn2)CC1	–	–	60.7	32.6	–	–	–
CCNC(=O)CSC1=N/C(=C\c2ccc(O)c(OCC)c2)C(=O)N1c1ccc(OC(F)F)cc1	·	–	–	18	–	19	–
